NSD2 inh: inhibitors of human histone methyltransferase NSD2; 310,000 tested, 0.54% active; AID 743445; inhibition, % at 12.5 µM; NSD2 peptide methylation, AlphaScreen, 120 min; O96028; in the data active = inhibition above about 50%
Casp6 inh: blocks human caspase-6 cleavage activity; P55212; purified caspase-6, Z-VEID-R110 cleavage fluorescence; inhibition, % at 12.5 µM; 350,000 tested, 0.53% active; AID 686996;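 active = mean inhibition across replicates at least about 35%, with every replicate also reaching that limit, limit read from the data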;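 also: 0% = median of neutral control wells and 100% = no fluorescence left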
ALR inh: inhibitors of human sulfhydryl oxidase ALR. P55789. purified ALR, DTT oxidation, H2O2 HRP-luminol luminescence. inhibition, % (concentration not given with the values). 290,000 tested, 3.8% active. AID 485317;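 active = mean replicate inhibition above about 79%, with every replicate also reaching it, limit read from the data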
CDK5 inh: inhibitors of human CDK5/p35 kinase; Q00535+Q15078; Recombinant CDK5/p35, ADP-Glo luminescence, 60 min; inhibition, % at 10 µM; 330,000 tested, 0.01% active; AID 488839;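 active = highest replicate inhibition of at least 50% and at least 75% of replicates reaching 50%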;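 also: plate controls were DMSO neutral control for no effect and GW8510 at 10 µM for full effect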
Target sequence (Q00535 whole entry, looked up): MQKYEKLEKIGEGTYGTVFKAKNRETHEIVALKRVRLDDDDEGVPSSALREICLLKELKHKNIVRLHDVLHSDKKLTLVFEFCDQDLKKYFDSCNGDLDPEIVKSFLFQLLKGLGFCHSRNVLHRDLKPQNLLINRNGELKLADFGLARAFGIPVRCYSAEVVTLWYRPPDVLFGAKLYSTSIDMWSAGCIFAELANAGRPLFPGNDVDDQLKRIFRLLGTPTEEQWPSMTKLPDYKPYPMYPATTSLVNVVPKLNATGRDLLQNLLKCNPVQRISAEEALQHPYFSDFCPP
Target sequence (Q15078 whole entry, looked up): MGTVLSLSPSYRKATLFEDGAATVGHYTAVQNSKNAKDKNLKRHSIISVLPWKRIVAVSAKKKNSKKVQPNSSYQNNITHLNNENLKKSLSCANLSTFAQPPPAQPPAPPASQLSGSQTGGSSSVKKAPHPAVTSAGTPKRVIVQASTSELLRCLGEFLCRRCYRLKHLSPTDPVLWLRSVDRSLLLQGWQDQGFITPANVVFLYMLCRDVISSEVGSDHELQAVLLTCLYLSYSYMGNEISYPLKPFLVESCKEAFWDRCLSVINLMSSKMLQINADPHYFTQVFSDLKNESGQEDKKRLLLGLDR
SUMO Mot1 rescue: inhibitors of SUMOylation pathway: yeast Mot1-301 growth rescue; S. cerevisiae Mot1-301 growth rescue, ATP luminescence, 38.5C; percent above DMSO median, 100 means doubled; growth rescue, % at 18.8 µM; 320,000 tested, 1% active; AID 2716;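 active = every valid replicate shows activation above 250% relative to neutral control wells; inactive = the rest, any valid replicate at or below 250%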;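 also: OY570 slx delta 5 strain wells were the positive control but not used for scaling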
Glyco luc inh: blocks N-linked glycosylation in D54 reporter cells. D54 ERlucT glycosylation luciferase reporter, 24 h; percent of 100 nM tunicamycin response. reporter increase, % at 12.5 µM. 360,000 tested, 0.23% active. AID 588692;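 active = mean luciferase reporter signal, scaled so untreated is 0 and the glycosylation-blocking control 100, at or above a set limit in every replicate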;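 also: luciferase carries N-glycosylation sites so blocking glycosylation raises the light; 0% = median of neutral control wells and 100% = median of 100 nM tunicamycin wells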
Mot1 SUMO dose: SUMO pathway inhibitors in yeast Mot1-301 growth. growth activity, percent, % at 42 µM. 2,300 tested, under 10 active. S. cerevisiae Mot1-301 galactose growth, ATP luminescence, 24 h; -100 = growth of slx-deleted rescue strain. shares compounds with SUMO Mot1 rescue;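 active = Signal drops as the depositor expects, and the fitted half-maximal dose is no more than ten times the top valid tested dose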;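 also: more negative values mean stronger growth rescue toward the control strain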
Starred values were filed as active, the others as inactive; nt = not tested or not shown. An excerpt weighted towards active compounds, which were near 3.9% of everything screened.

SMILES | NSD2 inh | Casp6 inh | ALR inh | CDK5 inh | SUMO Mot1 rescue | Glyco luc inh | Mot1 SUMO dose
O=c1[nH]c(=O)n(Cc2ccco2)c2c1C(C(F)(F)F)(C(F)(F)F)N=C(CCc1ccccc1)N2 | 0 | nt | nt | 1 | 2 | -1 | nt
C[C@H](CO)N1C[C@H](C)[C@@H](CN(C)Cc2ccc(F)cc2)Oc2ncc(-c3cccc(C#N)c3)cc2C1=O | nt | -1 | nt | nt | nt | nt | nt
Cc1nnc(SCc2ccccc2)[nH]c1=O | -4 | -2 | -22 | 0 | -12 | 0 | nt
COc1ccc(CN(C)C[C@@H]2Oc3ccc(NC(=O)NC(C)C)cc3C(=O)N([C@H](C)CO)C[C@@H]2C)cc1 | nt | 2 | nt | nt | nt | nt | nt
Cc1cccc(C(=O)NCC(=O)N2CCN(c3ccc(Cl)cc3)CC2)c1 | 6 | -3 | 5 | -1 | 368* | 2 | 0
O=C(NC(=S)Nc1ccccc1N1CCCC1)c1ccc([N+](=O)[O-])cc1 | 6 | nt | 57 | -3 | 407* | 0 | 0
O=C(C[C@H]1C[C@@H]2c3cc(NC(=O)CC4CC4)ccc3O[C@@H]2[C@@H](CO)O1)NCc1cccc(F)c1 | nt | -6 | nt | nt | nt | nt | nt
CN(C)CCNC(=O)c1ccccc1-c1cc2ccccc2c(=O)o1 | 6 | -4 | -6 | 0 | -1 | 1 | nt
Cc1sc2ncn(C(C)C(=O)OC3CCCCC3)c(=O)c2c1C (configuration not stated) | 11 | nt | 6 | -1 | 379* | -2 | 0
CC(C)c1ccc2c(c1)CCC1C(C)(CN)CCCC21C (configuration not stated) | nt | -3 | -7 | 2 | 617* | -14 | -2
CCCCC(=O)Nc1cc(OC)c(NC(=O)C2CCCCC2)cc1OC | 1 | nt | -17 | -1 | 711* | 3 | 0
COC(=O)c1ccc(OC(=O)CCN2c3ccccc3Sc3ccccc32)cc1 | -1 | nt | 8 | -1 | -1 | 2 | nt
CO[C@H]1CN(C)C(=O)c2cc(NS(=O)(=O)c3ccc(C)cc3)ccc2OC[C@@H](C)N(C(=O)NC(C)C)C[C@@H]1C | nt | -7 | nt | nt | nt | nt | nt
CO[C@H]1CN(C)C(=O)c2ccc(NS(=O)(=O)c3ccc(Cl)cc3)cc2OC[C@H](C)NC[C@@H]1C | nt | 0 | nt | nt | nt | nt | nt
CC(C)C(OC(=O)CN1C(=O)COc2ccccc21)C(=O)NC1CCCC1 (configuration not stated) | -4 | nt | -3 | 0 | 784* | -1 | 0
COc1cc(/C=N/NC(=O)c2ccc3nc[nH]c3c2)ccc1O | -2 | -1 | nt | 0 | -17 | 0 | nt
COC(=O)C1C(c2ccc(OC)c(OC)c2)NC(c2ccc(OC)c(OC)c2)C(C(=O)OC)S1(=O)=O (configuration not stated) | -1 | 0 | 0 | 0 | 520* | -1 | 0
O=C(c1cccs1)N(c1ccc(Cl)cc1)C1C=CS(=O)(=O)C1 (configuration not stated) | 12 | -3 | 4 | 1 | 8 | 1 | nt
CCCNC(=O)c1ccc(N2CC3CC(C2)c2cccc(=O)n2C3)c(NC(=O)Nc2ccc(CC)cc2)c1 (configuration not stated) | -2 | 1 | 7 | 2 | -2 | -5 | nt
CCC(=O)Nc1ccc2c(c1)C(=O)N(C)C[C@@H](OC)[C@H](C)CN(C(=O)c1ccc(F)cc1)[C@@H](C)CO2 | nt | 1 | nt | nt | nt | nt | nt
N#Cc1c2ccc([N+](=O)[O-])cc2[n+]([O-])n1-c1ccccc1 | -1 | 1 | -2 | 0 | 384* | -9 | -1
Cc1c(Cl)cccc1NC(=O)Cn1c(CCC(=O)O)ccc1-c1ccccc1 | 1 | 4 | -1 | 0 | 429* | -1 | -1
O=C(OCC(=O)N1CCN(c2ccccc2)CC1)c1nc(Cl)ccc1Cl | 1 | -1 | 4 | -1 | 641* | 2 | 0
O=[N+]([O-])c1cc(S(=O)(=O)Nc2ccccc2)ccc1N1CCN(c2ccc(O)cc2)CC1 | 2 | 3 | nt | 0 | 28 | 3 | nt
CCC(=O)N1C[C@H](C)[C@H](OC)CN(C)C(=O)c2ccc(NC(=O)COC)cc2OC[C@H]1C | nt | 2 | nt | nt | nt | nt | nt
COc1cccc(-c2nn(-c3ccccc3)cc2/C=C(/NC(=O)c2ccccc2)C(=O)O)c1 | nt | 0 | 5 | 2 | 915* | 2 | 0
CCCn1c(SC(C)C(=O)NCC2CCCO2)nc2sc(CC)cc2c1=O (configuration not stated) | 6 | 0 | 2 | -1 | 466* | 0 | 1

Bioassay records from PubChem BioAssay.
